Laboratory results published in PubChem BioAssay (NCATS).
Inconclusive results are not listed. The source made the active and inactive calls. Calls come from the whole dose curve; as a rule, active = well fitted cell-killing curve with a large enough effect; inconclusive = small, poorly fitted or top-dose-only effect, or effect the other way; inactive = flat fitted curve, though single readings scatter.

How the values were obtained:
Assay in all cases: Primary qHTS to identify gynecologic anti-cancer compounds using libraries of approved drugs and bioactive compounds (AID 1345084); note: nearly all actives have a fitted effect of over 55% in size
CAOV3 = settings: Gynecologic cancer cell panel viability, ATPlite luminescence, 48 h; series mostly up to 57.5 µM
In short: (§1)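 Cell viability after 48 h drug treatment, ATPlite luminescence readout; five doses.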

CASKI = settings: Gynecologic cancer cell panel viability, ATPlite luminescence, 48 h; series mostly up to 57.5 µM
In short: as §1

Es-2 = settings: Gynecologic cancer cell panel viability, ATPlite luminescence, 48 h; series mostly up to 57.5 µM
In short: as §1

HeLa = settings: Gynecologic cancer cell panel viability, ATPlite luminescence, 48 h; series mostly up to 57.5 µM
In short: as §1

Hek293T = settings: Gynecologic cancer cell panel viability, ATPlite luminescence, 48 h, control line for the selectivity index; series mostly up to 57.5 µM
In short: as §1

JEG-3 = settings: Gynecologic cancer cell panel viability, ATPlite luminescence, 48 h; series mostly up to 57.5 µM
In short: as §1

OV90 = settings: Gynecologic cancer cell panel viability, ATPlite luminescence, 48 h; series mostly up to 57.5 µM
In short: as §1

PA-1 = settings: Gynecologic cancer cell panel viability, ATPlite luminescence, 48 h; series mostly up to 57.5 µM
In short: as §1

SKOV3 = settings: Gynecologic cancer cell panel viability, ATPlite luminescence, 48 h; series mostly up to 57.5 µM
In short: as §1

Tov-21-G = settings: Gynecologic cancer cell panel viability, ATPlite luminescence, 48 h; series mostly up to 57.5 µM
In short: as §1

Tov112D = settings: Gynecologic cancer cell panel viability, ATPlite luminescence, 48 h; series mostly up to 57.5 µM
In short: as §1
% is set by controls: 0 for no effect and ±100 for the full control effect.

O=C(O[C@@H]1O[C@H](CO)[C@@H](O)[C@H](O)[C@H]1O)c1c(O)cc(O)cc1/C=C/c1ccccc1
inactive: Potency (CAOV3) | Potency (CASKI) | Potency (Es-2) | Potency (HeLa) | Potency (Hek293T) | Potency (JEG-3) | Potency (OV90) | Potency (PA-1) | Potency (SKOV3) | Potency (Tov-21-G) | Potency (Tov112D)

OCCc1ccc(O[C@@H]2O[C@H](CO)[C@@H](O)[C@H](O)[C@H]2O)c(O)c1
inactive: Potency (CAOV3) | Potency (CASKI) | Potency (Es-2) | Potency (HeLa) | Potency (Hek293T) | Potency (JEG-3) | Potency (OV90) | Potency (PA-1) | Potency (SKOV3) | Potency (Tov-21-G) | Potency (Tov112D)

CC[C@H]1OC(=O)[C@H](C)[C@@H](O[C@H]2C[C@@](C)(OC)[C@@H](O)[C@H](C)O2)[C@H](C)[C@@H](O[C@@H]2O[C@H](C)C[C@H](N(C)C)[C@H]2O)[C@@](C)(O)C[C@@H](C)[C@@H]2N[C@@H](COCCOC)OC([C@H]2C)[C@]1(C)O
inactive: Potency (CAOV3) | Potency (CASKI) | Potency (Es-2) | Potency (HeLa) | Potency (Hek293T) | Potency (JEG-3) | Potency (OV90) | Potency (PA-1) | Potency (SKOV3) | Potency (Tov-21-G) | Potency (Tov112D)

CC(C)(O)c1ccc2c(c1)C(=O)CC1[C@](C)(CO)CCC[C@]21C (some centres undefined)
inactive: Potency (CAOV3) | Potency (CASKI) | Potency (Es-2) | Potency (HeLa) | Potency (Hek293T) | Potency (JEG-3) | Potency (OV90) | Potency (PA-1) | Potency (SKOV3) | Potency (Tov-21-G) | Potency (Tov112D)

CC(C)[C@@H](C)/C=C/[C@@H](C)[C@H]1CC[C@H]2C3=CC=C4C[C@@H](O)CC[C@]4(C)[C@H]3CC[C@]12C
inactive: Potency (CAOV3) | Potency (CASKI) | Potency (Es-2) | Potency (HeLa) | Potency (Hek293T) | Potency (JEG-3) | Potency (OV90) | Potency (PA-1) | Potency (SKOV3) | Potency (Tov-21-G) | Potency (Tov112D)

COc1cc([C@H]2OC[C@]3(OC(C)=O)[C@@H](c4ccc(O[C@@H]5O[C@H](CO)[C@@H](O)[C@H](O)[C@H]5O)c(OC)c4)OC[C@H]23)ccc1O
inactive: Potency (CAOV3) | Potency (CASKI) | Potency (Es-2) | Potency (HeLa) | Potency (Hek293T) | Potency (JEG-3) | Potency (OV90) | Potency (PA-1) | Potency (SKOV3) | Potency (Tov-21-G) | Potency (Tov112D)

N#CC1C(=O)Nc2scc(-c3ccc(-c4ccccc4O)cc3)c2C1=O (centres undefined)
inactive: Potency (CAOV3) | Potency (CASKI) | Potency (Es-2) | Potency (HeLa) | Potency (Hek293T) | Potency (JEG-3) | Potency (OV90) | Potency (PA-1) | Potency (SKOV3) | Potency (Tov-21-G) | Potency (Tov112D)

COc1cc(/C=C/C(=O)O[C@H]2[C@H](OC(=O)/C=C/c3cc(OC)c(O)c(OC)c3)O[C@H](CO[C@@H]3O[C@H](CO)[C@@H](O)[C@H](O)[C@H]3O)[C@@H](O)[C@@H]2O)ccc1O
inactive: Potency (CAOV3) | Potency (CASKI) | Potency (Es-2) | Potency (HeLa) | Potency (Hek293T) | Potency (JEG-3) | Potency (OV90) | Potency (PA-1) | Potency (SKOV3) | Potency (Tov-21-G) | Potency (Tov112D)

CC1CC(=O)C2=C(O1)OC1(C)CCC3C(C)(C)C=CC(=O)C3(C)C1C2 (centres undefined)
inactive: Potency (CAOV3) | Potency (CASKI) | Potency (Es-2) | Potency (HeLa) | Potency (Hek293T) | Potency (JEG-3) | Potency (OV90) | Potency (PA-1) | Potency (SKOV3) | Potency (Tov-21-G) | Potency (Tov112D)

O=c1c2ccccc2nc2n1CCC2O (centres undefined)
inactive: Potency (CAOV3) | Potency (CASKI) | Potency (Es-2) | Potency (HeLa) | Potency (Hek293T) | Potency (JEG-3) | Potency (OV90) | Potency (PA-1) | Potency (SKOV3) | Potency (Tov-21-G) | Potency (Tov112D)

COC1C2=C(COC2=O)C2(C)CCCC(C)(CO)C2C1OC(=O)c1ccccc1 (centres undefined)
inactive: Potency (CAOV3) | Potency (CASKI) | Potency (Es-2) | Potency (HeLa) | Potency (Hek293T) | Potency (JEG-3) | Potency (OV90) | Potency (PA-1) | Potency (SKOV3) | Potency (Tov-21-G) | Potency (Tov112D)

C[C@@H]1O[C@@H](O[C@@H]2[C@@H](O)[C@H](O[C@@H]3[C@@H](O)[C@@H](O)[C@H](O[C@H]4[C@H](OC(=O)[C@]56CCC(C)(C)C[C@H]5C5=CCC7[C@@]8(C)C[C@H](O)[C@H](O[C@@H]9O[C@H](C(=O)O)[C@@H](O)[C@H](O)[C@H]9O)[C@@](C)(CO)C8[C@H](O)C[C@@]7(C)[C@]5(C)CC6)OC[C@H](O)[C@@H]4O)O[C@H]3C)OC[C@H]2O)[C@H](O)[C@H](O)[C@H]1O (some centres undefined)
inactive: activity change, negative = cytotoxicity (CAOV3) 1.69% [at 6.55 µM] | activity change, negative = cytotoxicity (CASKI) -21.9% [at 6.55 µM] | activity change, negative = cytotoxicity (Es-2) 7.07% [at 6.55 µM] | activity change, negative = cytotoxicity (HeLa) 9.33% [at 6.55 µM] | activity change, negative = cytotoxicity (Hek293T) -1.15% [at 6.55 µM] | activity change, negative = cytotoxicity (JEG-3) -4.08% [at 6.55 µM] | activity change, negative = cytotoxicity (OV90) -1.61% [at 6.55 µM] | activity change, negative = cytotoxicity (PA-1) 3.21% [at 6.55 µM] | activity change, negative = cytotoxicity (SKOV3) -6.44% [at 6.55 µM] | activity change, negative = cytotoxicity (Tov-21-G) -4.43% [at 6.55 µM] | activity change, negative = cytotoxicity (Tov112D) 4.06% [at 6.55 µM]

COc1cc([C@H]2OC[C@@H]3[C@@H](c4ccc(O[C@@H]5O[C@H](CO)[C@@H](O)[C@H](O)[C@H]5O)c(OC)c4)OC[C@]23O)ccc1O
inactive: Potency (CAOV3) | Potency (CASKI) | Potency (Es-2) | Potency (HeLa) | Potency (Hek293T) | Potency (JEG-3) | Potency (OV90) | Potency (PA-1) | Potency (SKOV3) | Potency (Tov-21-G) | Potency (Tov112D)

O=C(O[C@H]1[C@@H]2C[C@@H]3OC[C@@](O)([C@H]2[C@H](O[C@@H]2O[C@H](CO)[C@@H](O)[C@H](O)[C@H]2O)O3)[C@@H]1O)c1ccccc1
inactive: Potency (CAOV3) | Potency (CASKI) | Potency (Es-2) | Potency (HeLa) | Potency (Hek293T) | Potency (JEG-3) | Potency (OV90) | Potency (PA-1) | Potency (SKOV3) | Potency (Tov-21-G) | Potency (Tov112D)
